From PubChem BioAssay (NCI)
This is part of a sample that, as a whole, favours compounds with a hit. Of some 83,000 tested, about 20% had one in any assay.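 Results are percent growth after 48 hours of single-concentration exposure. 100 means growth as in untreated cells, lower positive values show inhibition; negative values down to -100 show cell death.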 Calls of active or inactive are those of the source. How the source made its calls: active means growth percent below 10; inactive means the rest.

These molecules were tested on NCI-H522 lung (assay: NCI-60 one-dose screen, 48 h (100 = growth as untreated, 0 = no growth, -100 = all killed)). Details: 10 µM unless noted.
With `O=C(Nc1cccc(-c2ccc(N3CCOCC3)nn2)c1)Nc1cccc(C(F)(F)F)c1` the growth was 46.4% (inactive).
With `CSc1nc2ncc([N+](=O)[O-])c(=O)n2[nH]1` the growth was 93.8% (inactive).
In the case of `COc1cc2ncnc(Nc3ccc(S(=O)(=O)Nc4cc(C)on4)cc3)c2cc1OCCCN1CCN(c2ccc(F)cc2)CC1`, the growth was 91% (inactive).
In the case of `O=S(=O)(NCCNc1nccc(-c2c(-c3ccc(F)c(O)c3)nc3occn23)n1)c1ccc(Cl)cc1`, the growth was 76.6% (inactive).
`Nc1ncnc2c1N=C(c1ccc(Br)cc1)CC(c1cccc(Nc3ccnc4cc(C(F)(F)F)ccc34)c1)N2` (configuration not stated) was tested, and the growth was 74% (inactive).
`Nc1ncc(-c2ccc3ncnc(Nc4cccc(Cl)c4)c3c2)cn1` was tested, and the growth was 3.25% (active).
For `O=C(Nc1ccccc1)Nc1ncnc2c1ncn2-c1ccc(Cl)cc1`, the growth was 85.4% (inactive).
